From PubChem BioAssay AID588475 (Sanford-Burnham Center for Chemical Genomics, 2011) come the findings set out here.

In all, about 350,000 compounds went through this assay and about 2,100 (0.6%) were called active.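 How the source made its calls: active means inhibition of the ligand-induced calcium signal above about 50% at the single tested concentration (limit read from the data); inactive means the rest.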 For the sample, actives were picked, then their nearest neighbours and some compounds at random.

The nature of the experiment: antagonists of CRF-BP/CRF-R2 complex, primary screen, cell-based, HEK293, calcium dye fluorescence, uHTS (AID 588475). The note with it: CRF-induced calcium fluorescence, at 11.8 µM, hits give high values.
`Cc1cccc(N2Cc3ccccc3C2=NC(=O)c2ccc(Cl)nc2)c1`: the inhibition (usually the drop in the measured response relative to a control, in per cent) is -4.54% (inactive).
As for `CCOCC(=O)Nc1ncc(S(=O)(=O)c2ccc([N+](=O)[O-])cc2)s1`, the figure is -6.17% (inactive); as for `Cc1cc(C(=O)OC(C)C(=O)NC2CCCCC2C)c(C)o1` (stereo not given), -2.53% (inactive).
For `CC(C)(C)NC(=O)Cn1cnc([N+](=O)[O-])n1`, the inhibition is 4.8% (inactive).
As for `COCCN1CCn2c(nc3cc(NS(C)(=O)=O)ccc32)C1`, the figure is -7.04% (inactive); as for `COc1cccc(OC)c1C(=O)N1CCN(Cc2cccnc2)CC1`, 56.1% (active); as for `CN(C)CCCN(Cc1cc2cc3c(cc2[nH]c1=O)OCCO3)C(=O)NC1CCCCC1`, -6.7% (inactive).
The same measure for `NC(N)=N/N=C/c1ccc(OCc2ccc(Cl)cc2Cl)cc1`: -68.7% (inactive).
The same measure for `CCCOc1ccc(CNC(=O)C2CCN(c3nn4c(=O)cc(C)nc4s3)CC2)cc1`: 4.13% (inactive).
`C=C(C)CNC(=S)N/N=C/c1ccccc1OCC(=O)O`: the inhibition is -10.5% (inactive).
The same measure for `COCC(=O)N1CCc2ccc(NC(=O)c3ccccc3Cl)cc2C1`: 6.03% (inactive); for `O=C(O)c1ccc(/C=N/NC(=S)NCc2ccccc2)cc1`: 3.62% (inactive).
The same measure for `CN(C)S(=O)(=O)c1cccc(NC(=S)N/N=C/C(=O)c2ccccc2)c1`: 3.21% (inactive).
The same measure for `COC(=O)c1ccc(Cc2ccccc2)o1`: 53% (active); for `COc1ccc(Cl)cc1NC(=O)CN(C)C(=O)c1cc2ccccc2cc1OC`: 9.16% (inactive).
For the compound `CC1=CC(=C(C#N)c2nc3ccccc3s2)C=C(C)N1c1ccc(F)cc1F`, the inhibition was -130% (inactive).
Take `CC1(C)CC(=O)C(N=Nc2c(F)cccc2F)=C(O)C1`: the inhibition was 14.8% (inactive).
For `O=C1c2cccc3cccc(c23)C(=O)N1c1cccc(O)c1`, the inhibition is 4.66% (inactive).
With `COC(=O)c1ccc(COc2ccc(C#N)cc2)o1`, the inhibition is 10.2% (inactive).
As for `O=[N+]([O-])c1ncc(Br)cc1Nc1ccccc1`, the inhibition was 17.9% (inactive).
The same measure for `Cn1nc(-c2ccccc2)c2cc([N+](=O)[O-])ccc21`: -1.55% (inactive); for `CC1=C(C(N)=O)C(c2sccc2C)n2nnnc2N1` (stereo not given): -23.7% (inactive).
As for `CC(C)c1ccc2c(c1)c(SC(C)(C)C)c(CC(C)(C)C(=O)O)n2Cc1ccc(Cl)cc1`, the figure is 54.3% (active); as for `COc1cccc(CNC(=O)CCC2CCCN(C(=O)c3ccoc3C)C2)c1` (stereo not given), -2.45% (inactive).
The same measure for `S=C(NCc1cccs1)Nc1ccc(Cl)cc1`: 8.34% (inactive); for `Cc1ccc(NS(=O)(=O)c2ccc(N/N=C/c3ccccc3OCC(=O)O)c([N+](=O)[O-])c2)c(C)c1`: 63.5% (active).
Regarding `O=C(COc1ccc(Cl)cc1)NCCSc1ccccc1`, the inhibition is 9.25% (inactive).
On to `COc1cc(CC(=O)NCc2cccs2)cc(OC)c1OC`, for which the inhibition is 63.8% (active).
In the case of `Cc1cccc(N(C(=O)c2sc(C)nc2C)C(C(=O)NCC2CCCO2)c2ccccc2)c1` (stereo not given), the inhibition was 54.8% (active).
The same measure for `O=C(CN1CCOC1=O)N1CCCC(Nc2ccc(F)c(F)c2)C1` (stereo not given): 0.32% (inactive).
